# Measured values from PMC7862700, “An all-to-all approach to the identification of sequence-specific readers for epigenetic DNA modifications on cytosine”.
# Experiments:
# Experiment in all cases: DAPPL (digital affinity profiling via proximity ligation, sequencing); 10 mM Tris-HCl pH 7.5, 50 mM NaCl, 1 mM DTT, 4% glycerol, room temperature, 30 min; GST-TFs on glutathione beads, 16-mer random dsDNA library, 0.1% formaldehyde crosslink after washing; high values mean tight binding
# FLI1 = biological target: T1, FLI1 (Homo sapiens, UniProt Q01543 1-452); details: protein: recombinant; tags: N-terminal GST; dsDNA, one strand shown
# T1 sequence: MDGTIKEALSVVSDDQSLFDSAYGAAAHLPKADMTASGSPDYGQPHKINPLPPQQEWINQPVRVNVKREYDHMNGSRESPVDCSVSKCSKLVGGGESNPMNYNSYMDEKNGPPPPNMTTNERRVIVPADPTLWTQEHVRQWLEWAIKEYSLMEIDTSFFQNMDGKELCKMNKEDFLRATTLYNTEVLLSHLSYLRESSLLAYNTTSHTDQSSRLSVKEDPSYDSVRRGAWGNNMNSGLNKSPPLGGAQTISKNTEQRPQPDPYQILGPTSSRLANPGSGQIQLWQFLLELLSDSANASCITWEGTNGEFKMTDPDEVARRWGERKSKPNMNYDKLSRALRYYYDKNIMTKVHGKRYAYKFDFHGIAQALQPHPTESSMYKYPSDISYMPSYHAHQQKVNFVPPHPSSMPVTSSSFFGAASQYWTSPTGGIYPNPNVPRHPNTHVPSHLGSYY
# In short: (§1)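 Human transcription factors carrying a GST fusion were produced in yeast, bound to glutathione beads, tagged with DNA barcodes and pooled together with a tag-only sample. Each pool was held with 200 nmole of a random double-stranded 16-mer DNA library in Tris/NaCl/DTT/glycerol buffer for 30 min at room temperature, then washed, crosslinked in 0.1% formaldehyde, proximity-ligated with BsaI/T4 ligase (1 h, 37 °C), PCR-amplified and sequenced on an Illumina NextSeq500. Binding signal is the read frequency of each hexamer for a given factor divided by its frequency in the tag-only sample.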
# ELK1 = biological target: T2, ELK1 (Homo sapiens, UniProt P19419 1-428); details: protein: recombinant; tags: N-terminal GST; dsDNA, one strand shown
# T2 sequence: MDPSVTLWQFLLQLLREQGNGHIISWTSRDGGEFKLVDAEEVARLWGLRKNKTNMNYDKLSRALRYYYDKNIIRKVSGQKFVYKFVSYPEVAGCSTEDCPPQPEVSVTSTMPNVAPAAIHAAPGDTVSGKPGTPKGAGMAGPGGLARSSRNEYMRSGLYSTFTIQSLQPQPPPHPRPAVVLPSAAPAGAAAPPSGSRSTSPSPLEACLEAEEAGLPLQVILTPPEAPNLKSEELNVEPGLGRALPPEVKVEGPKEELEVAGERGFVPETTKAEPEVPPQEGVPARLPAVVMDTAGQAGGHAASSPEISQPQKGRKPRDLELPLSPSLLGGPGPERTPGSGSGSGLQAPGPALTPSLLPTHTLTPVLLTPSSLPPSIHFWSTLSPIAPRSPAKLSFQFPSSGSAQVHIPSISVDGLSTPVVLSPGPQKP
# In short: as §1
# GABPA = biological target: T3, GABPA (Homo sapiens, UniProt Q06546 1-454); details: protein: recombinant; tags: N-terminal GST; dsDNA, one strand shown
# T3 sequence: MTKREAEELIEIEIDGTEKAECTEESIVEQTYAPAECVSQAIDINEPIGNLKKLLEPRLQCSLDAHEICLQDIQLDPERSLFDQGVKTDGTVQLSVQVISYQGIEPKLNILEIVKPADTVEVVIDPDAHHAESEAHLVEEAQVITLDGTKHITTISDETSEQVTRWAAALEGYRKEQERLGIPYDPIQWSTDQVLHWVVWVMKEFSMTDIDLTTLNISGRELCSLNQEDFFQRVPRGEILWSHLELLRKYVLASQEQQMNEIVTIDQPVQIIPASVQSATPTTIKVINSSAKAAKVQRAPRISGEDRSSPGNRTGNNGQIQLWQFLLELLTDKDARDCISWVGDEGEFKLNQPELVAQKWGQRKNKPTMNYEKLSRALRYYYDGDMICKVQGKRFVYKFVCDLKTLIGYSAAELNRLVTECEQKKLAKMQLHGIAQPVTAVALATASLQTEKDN
# In short: as §1
# ERG = biological target: T4, ERG (Homo sapiens, UniProt P11308 1-479); details: protein: recombinant; tags: N-terminal GST; dsDNA, one strand shown
# T4 sequence: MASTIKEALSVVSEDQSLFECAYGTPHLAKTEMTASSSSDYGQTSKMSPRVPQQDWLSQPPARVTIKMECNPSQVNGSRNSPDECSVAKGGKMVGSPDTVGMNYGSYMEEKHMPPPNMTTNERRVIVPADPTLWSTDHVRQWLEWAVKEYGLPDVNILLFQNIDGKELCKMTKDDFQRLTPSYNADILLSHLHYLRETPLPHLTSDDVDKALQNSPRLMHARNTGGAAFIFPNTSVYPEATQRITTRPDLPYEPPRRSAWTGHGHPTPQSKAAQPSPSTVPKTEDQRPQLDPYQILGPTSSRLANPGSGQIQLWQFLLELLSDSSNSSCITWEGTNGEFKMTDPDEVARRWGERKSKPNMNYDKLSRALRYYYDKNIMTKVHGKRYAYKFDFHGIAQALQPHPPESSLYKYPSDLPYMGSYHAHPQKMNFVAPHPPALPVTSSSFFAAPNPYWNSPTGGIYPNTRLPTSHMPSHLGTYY
# In short: as §1
# ELF1 = ELF1 (Homo sapiens, UniProt P32519 1-619); details: protein: recombinant; tags: N-terminal GST; dsDNA, one strand shown
# Sequence of ELF1 (P32519 whole entry): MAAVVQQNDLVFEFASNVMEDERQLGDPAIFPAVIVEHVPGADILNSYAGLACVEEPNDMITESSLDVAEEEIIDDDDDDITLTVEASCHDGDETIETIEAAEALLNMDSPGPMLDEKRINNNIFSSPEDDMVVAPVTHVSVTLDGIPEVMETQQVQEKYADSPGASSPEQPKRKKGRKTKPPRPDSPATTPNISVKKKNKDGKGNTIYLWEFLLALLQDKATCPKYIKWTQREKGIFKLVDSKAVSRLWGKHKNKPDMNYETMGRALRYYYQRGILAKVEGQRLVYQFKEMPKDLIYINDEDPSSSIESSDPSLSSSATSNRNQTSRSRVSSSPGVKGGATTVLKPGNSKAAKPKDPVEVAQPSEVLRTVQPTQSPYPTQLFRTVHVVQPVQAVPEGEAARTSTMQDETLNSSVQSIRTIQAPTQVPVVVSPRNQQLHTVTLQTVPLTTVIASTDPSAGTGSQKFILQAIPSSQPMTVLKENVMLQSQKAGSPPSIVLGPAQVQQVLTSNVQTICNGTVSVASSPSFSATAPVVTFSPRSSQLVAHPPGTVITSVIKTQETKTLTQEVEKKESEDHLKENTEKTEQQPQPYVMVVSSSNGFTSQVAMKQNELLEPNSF
# In short: as §1
# EHF = biological target: T5, EHF (Homo sapiens, UniProt Q9NZC4 1-300); details: protein: recombinant; tags: N-terminal GST; dsDNA, one strand shown
# T5 sequence: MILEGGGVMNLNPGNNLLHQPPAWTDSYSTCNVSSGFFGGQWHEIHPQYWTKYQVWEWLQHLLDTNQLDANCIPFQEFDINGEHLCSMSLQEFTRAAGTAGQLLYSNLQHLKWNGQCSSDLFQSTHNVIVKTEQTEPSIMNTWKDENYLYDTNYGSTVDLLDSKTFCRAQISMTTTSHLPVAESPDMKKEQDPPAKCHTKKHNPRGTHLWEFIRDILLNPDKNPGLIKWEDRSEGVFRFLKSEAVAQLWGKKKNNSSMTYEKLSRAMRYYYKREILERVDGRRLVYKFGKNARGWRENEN
# In short: as §1
# SPI1 = SPI1 (Homo sapiens, UniProt P17947 1-270); details: protein: recombinant; tags: N-terminal GST; dsDNA, one strand shown
# In short: as §1
# SPIB = SPIB (Homo sapiens, UniProt Q01892 1-262); details: protein: recombinant; tags: N-terminal GST; dsDNA, one strand shown
# Sequence of SPIB (Q01892 whole entry): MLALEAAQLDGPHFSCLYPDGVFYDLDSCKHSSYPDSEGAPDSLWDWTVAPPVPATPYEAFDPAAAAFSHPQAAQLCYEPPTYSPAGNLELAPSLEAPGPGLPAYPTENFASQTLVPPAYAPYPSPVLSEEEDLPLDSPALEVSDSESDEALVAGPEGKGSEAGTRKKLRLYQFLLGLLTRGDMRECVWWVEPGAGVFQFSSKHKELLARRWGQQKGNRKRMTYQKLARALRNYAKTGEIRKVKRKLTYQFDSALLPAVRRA
# In short: as §1
# ELK3 = biological target: T6, ELK3 (Homo sapiens, UniProt P41970 1-407); details: protein: recombinant; tags: N-terminal GST; dsDNA, one strand shown
# T6 sequence: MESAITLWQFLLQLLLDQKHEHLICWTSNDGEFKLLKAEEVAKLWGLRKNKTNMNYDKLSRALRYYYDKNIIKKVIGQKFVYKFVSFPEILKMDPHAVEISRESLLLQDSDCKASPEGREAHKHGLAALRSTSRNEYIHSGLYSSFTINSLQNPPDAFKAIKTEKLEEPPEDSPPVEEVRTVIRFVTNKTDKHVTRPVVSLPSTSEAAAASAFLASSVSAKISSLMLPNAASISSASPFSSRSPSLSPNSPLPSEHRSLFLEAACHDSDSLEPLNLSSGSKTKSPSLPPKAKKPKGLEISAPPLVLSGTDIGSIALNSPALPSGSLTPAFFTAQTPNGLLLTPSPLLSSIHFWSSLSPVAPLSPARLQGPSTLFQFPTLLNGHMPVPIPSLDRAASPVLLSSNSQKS
# In short: as §1
# FEV = biological target: T7, FEV (Homo sapiens, UniProt Q99581 1-238); details: protein: recombinant; tags: N-terminal GST; dsDNA, one strand shown
# T7 sequence: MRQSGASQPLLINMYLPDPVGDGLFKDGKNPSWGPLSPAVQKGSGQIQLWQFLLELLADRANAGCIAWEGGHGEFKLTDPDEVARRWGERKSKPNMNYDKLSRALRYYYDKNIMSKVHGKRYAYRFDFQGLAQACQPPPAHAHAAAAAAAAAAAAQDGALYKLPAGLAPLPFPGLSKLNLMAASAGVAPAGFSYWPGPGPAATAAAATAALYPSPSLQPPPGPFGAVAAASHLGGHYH
# In short: as §1
# ETV5 = ETV5 (Homo sapiens, UniProt P41161 1-510); details: protein: recombinant; tags: N-terminal GST; dsDNA, one strand shown
# Sequence of ETV5 (P41161 whole entry): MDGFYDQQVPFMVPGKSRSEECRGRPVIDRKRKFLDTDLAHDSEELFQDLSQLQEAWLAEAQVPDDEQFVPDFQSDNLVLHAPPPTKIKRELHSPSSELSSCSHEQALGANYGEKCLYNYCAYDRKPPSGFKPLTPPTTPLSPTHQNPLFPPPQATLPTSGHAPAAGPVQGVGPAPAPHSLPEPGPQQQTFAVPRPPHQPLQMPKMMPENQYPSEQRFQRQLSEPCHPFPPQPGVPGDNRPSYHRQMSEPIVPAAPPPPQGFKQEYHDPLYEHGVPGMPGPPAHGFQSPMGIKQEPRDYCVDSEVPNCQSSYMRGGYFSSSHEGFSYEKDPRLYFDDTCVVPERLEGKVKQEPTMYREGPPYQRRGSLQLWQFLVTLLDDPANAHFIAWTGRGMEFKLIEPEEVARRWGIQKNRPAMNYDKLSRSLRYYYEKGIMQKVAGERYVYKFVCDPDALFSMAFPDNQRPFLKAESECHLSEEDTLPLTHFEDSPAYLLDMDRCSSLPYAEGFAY
# In short: as §1
# HSF1 = HSF1 (Homo sapiens, UniProt Q00613 1-529); details: protein: recombinant; tags: N-terminal GST; chain copies: 3; dsDNA, one strand shown
# Sequence of HSF1 (Q00613 whole entry): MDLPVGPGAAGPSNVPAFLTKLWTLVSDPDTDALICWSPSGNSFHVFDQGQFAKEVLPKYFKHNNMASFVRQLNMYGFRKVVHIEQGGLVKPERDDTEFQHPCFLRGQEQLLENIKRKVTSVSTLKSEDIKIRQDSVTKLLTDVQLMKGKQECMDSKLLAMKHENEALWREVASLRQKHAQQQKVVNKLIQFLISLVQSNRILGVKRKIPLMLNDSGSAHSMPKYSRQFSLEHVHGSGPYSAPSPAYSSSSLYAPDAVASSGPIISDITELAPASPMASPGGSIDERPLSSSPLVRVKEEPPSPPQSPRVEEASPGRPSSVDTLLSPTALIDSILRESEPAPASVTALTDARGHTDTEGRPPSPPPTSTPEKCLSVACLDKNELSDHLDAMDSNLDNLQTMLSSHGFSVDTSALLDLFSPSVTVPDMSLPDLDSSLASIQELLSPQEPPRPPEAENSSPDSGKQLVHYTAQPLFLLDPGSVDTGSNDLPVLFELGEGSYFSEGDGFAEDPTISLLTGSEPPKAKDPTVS
# In short: as §1
# SPIC = biological target: T8, SPIC (Homo sapiens, UniProt Q8N5J4 1-248); details: protein: recombinant; tags: N-terminal GST; dsDNA, one strand shown
# T8 sequence: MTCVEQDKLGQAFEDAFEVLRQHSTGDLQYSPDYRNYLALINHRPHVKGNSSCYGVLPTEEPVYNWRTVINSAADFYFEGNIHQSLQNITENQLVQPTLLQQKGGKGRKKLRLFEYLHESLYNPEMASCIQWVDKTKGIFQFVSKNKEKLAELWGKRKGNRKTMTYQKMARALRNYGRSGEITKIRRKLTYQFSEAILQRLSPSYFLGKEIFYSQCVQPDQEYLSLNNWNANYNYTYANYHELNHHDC
# In short: as §1
# ELF4 = ELF4 (Homo sapiens, UniProt Q99607 1-663); details: protein: recombinant; tags: N-terminal GST; dsDNA, one strand shown
# Sequence of ELF4 (Q99607 whole entry): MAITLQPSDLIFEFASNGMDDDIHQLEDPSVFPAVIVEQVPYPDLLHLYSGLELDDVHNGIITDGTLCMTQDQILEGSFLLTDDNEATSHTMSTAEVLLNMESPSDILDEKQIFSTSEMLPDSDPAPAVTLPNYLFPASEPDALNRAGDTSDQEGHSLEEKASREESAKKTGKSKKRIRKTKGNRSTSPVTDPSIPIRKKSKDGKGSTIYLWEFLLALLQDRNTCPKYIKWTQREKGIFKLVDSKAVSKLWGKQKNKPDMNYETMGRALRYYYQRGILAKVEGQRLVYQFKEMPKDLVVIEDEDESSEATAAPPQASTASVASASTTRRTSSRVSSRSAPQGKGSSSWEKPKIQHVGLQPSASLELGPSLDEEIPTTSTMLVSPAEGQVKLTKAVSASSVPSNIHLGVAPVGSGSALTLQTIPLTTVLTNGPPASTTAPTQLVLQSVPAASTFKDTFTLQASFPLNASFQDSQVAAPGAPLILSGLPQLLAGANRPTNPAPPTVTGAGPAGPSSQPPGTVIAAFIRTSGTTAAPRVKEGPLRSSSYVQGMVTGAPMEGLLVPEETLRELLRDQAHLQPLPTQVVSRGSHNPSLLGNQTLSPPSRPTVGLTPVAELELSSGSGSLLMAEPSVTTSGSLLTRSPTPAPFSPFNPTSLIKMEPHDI
# In short: as §1
# ELK4 = biological target: T9, ELK4 (Homo sapiens, UniProt P28324-2 1-405); details: protein: recombinant; tags: N-terminal GST; dsDNA, one strand shown
# T9 sequence: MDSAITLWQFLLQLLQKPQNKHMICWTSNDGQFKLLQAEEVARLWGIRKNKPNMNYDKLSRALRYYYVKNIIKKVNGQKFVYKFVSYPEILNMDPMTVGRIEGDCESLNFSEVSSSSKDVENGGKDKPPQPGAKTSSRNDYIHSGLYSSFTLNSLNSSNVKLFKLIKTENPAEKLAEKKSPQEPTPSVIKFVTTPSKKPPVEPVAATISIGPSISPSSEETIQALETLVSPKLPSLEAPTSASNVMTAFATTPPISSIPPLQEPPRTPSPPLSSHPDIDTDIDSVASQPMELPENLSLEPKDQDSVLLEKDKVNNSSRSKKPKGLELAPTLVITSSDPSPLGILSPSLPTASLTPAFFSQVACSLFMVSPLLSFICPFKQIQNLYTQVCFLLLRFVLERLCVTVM
# In short: as §1
# ETV2 = biological target: T10, ETV2 (Homo sapiens, UniProt O00321 1-342); details: protein: recombinant; tags: N-terminal GST; dsDNA, one strand shown
# T10 sequence: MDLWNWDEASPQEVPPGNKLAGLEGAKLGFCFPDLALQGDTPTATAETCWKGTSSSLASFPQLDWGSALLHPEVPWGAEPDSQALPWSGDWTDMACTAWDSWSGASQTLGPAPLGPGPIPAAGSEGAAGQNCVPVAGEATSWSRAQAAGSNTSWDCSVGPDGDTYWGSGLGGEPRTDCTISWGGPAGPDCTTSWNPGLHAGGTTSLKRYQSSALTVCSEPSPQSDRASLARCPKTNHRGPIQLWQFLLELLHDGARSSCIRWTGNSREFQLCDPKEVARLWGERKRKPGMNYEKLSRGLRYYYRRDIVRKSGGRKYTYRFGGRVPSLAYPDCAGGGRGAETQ
# In short: as §1
# ELF3 = biological target: T11, ELF3 (Homo sapiens, UniProt P78545 1-371); details: protein: recombinant; tags: N-terminal GST; dsDNA, one strand shown
# T11 sequence: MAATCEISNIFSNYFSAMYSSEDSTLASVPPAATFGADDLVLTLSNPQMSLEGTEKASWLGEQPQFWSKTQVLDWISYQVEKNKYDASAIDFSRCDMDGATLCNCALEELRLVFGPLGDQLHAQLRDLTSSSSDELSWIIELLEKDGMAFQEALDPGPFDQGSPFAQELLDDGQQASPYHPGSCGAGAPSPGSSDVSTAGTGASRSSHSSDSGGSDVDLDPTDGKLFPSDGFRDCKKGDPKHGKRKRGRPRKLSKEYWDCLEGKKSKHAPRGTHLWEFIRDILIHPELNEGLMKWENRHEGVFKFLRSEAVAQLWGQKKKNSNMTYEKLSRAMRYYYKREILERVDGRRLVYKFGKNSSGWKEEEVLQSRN
# In short: as §1
# CRX = CRX (Homo sapiens, UniProt O43186 1-299); details: protein: recombinant; tags: N-terminal GST; dsDNA, one strand shown
# Sequence of CRX (O43186 whole entry): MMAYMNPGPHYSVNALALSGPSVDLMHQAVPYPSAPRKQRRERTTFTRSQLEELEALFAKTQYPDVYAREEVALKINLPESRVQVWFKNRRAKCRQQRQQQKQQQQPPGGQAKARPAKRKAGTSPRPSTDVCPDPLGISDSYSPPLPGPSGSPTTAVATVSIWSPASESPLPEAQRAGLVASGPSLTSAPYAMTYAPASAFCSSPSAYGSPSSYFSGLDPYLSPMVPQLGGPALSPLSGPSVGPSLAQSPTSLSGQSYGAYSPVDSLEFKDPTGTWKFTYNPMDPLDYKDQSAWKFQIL
# In short: as §1
# ETV1 = ETV1 (Homo sapiens, UniProt P50549 1-477); details: protein: recombinant; tags: N-terminal GST; dsDNA, one strand shown
# Sequence of ETV1 (P50549 whole entry): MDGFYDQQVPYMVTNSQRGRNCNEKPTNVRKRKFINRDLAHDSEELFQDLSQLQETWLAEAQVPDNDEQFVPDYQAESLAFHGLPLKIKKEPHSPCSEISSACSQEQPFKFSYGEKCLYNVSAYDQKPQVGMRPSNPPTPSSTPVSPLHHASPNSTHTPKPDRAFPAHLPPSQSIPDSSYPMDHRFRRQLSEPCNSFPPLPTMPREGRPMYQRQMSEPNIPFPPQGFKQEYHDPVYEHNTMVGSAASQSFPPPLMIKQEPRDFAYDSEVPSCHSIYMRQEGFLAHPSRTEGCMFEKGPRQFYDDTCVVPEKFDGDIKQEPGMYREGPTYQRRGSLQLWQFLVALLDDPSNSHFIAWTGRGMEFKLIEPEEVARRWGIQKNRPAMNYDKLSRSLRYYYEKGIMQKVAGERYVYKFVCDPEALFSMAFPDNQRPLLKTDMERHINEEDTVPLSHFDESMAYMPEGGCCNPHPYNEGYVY
# In short: as §1
sequence,measurement,setting,value
CTCATC,binding signal,FLI1,"1.5 fold enrichment (6-mer frequency, TF over GST control)"
same,binding signal,ELK1,"1.36 fold enrichment (6-mer frequency, TF over GST control)"
same,binding signal,GABPA,"1.41 fold enrichment (6-mer frequency, TF over GST control)"
same,binding signal,ERG,"1.34 fold enrichment (6-mer frequency, TF over GST control)"
same,binding signal,ELF1,"1.35 fold enrichment (6-mer frequency, TF over GST control)"
same,binding signal,EHF,"1.35 fold enrichment (6-mer frequency, TF over GST control)"
same,binding signal,SPI1,"1.21 fold enrichment (6-mer frequency, TF over GST control)"
same,binding signal,SPIB,"1.41 fold enrichment (6-mer frequency, TF over GST control)"
same,binding signal,ELK3,"1.47 fold enrichment (6-mer frequency, TF over GST control)"
same,binding signal,FEV,"1.34 fold enrichment (6-mer frequency, TF over GST control)"
same,binding signal,ETV5,"1.34 fold enrichment (6-mer frequency, TF over GST control)"
same,binding signal,HSF1,"1.27 fold enrichment (6-mer frequency, TF over GST control)"
same,binding signal,SPIC,"1.49 fold enrichment (6-mer frequency, TF over GST control)"
same,binding signal,ELF4,"1.35 fold enrichment (6-mer frequency, TF over GST control)"
same,binding signal,ELK4,"1.32 fold enrichment (6-mer frequency, TF over GST control)"
same,binding signal,ETV2,"1.45 fold enrichment (6-mer frequency, TF over GST control)"
same,binding signal,ELF3,"1.49 fold enrichment (6-mer frequency, TF over GST control)"
same,binding signal,CRX,"1.32 fold enrichment (6-mer frequency, TF over GST control)"
same,binding signal,ETV1,"1.4 fold enrichment (6-mer frequency, TF over GST control)"
